Measured values from PubChem BioAssay.
Calls of active or inactive are those of the source.

What was measured:
[1] = biological target: Albumin (Bos taurus) (UniProt P02769); test: bovine serum albumin binders on microarray, profiling panel, artefact control for SMM control protein annotation, biochemical, small-molecule microarray, Alexa647 label, 635/667 nm fluorescence (AID 1118); details: BSA-A647 binding, fluorescence 635 nm, higher = more signal;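 note: score merges 667 nm emission intensity and signal-to-noise per printed compound spot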
Sequence of Albumin (Bos taurus) (P02769 whole entry, looked up): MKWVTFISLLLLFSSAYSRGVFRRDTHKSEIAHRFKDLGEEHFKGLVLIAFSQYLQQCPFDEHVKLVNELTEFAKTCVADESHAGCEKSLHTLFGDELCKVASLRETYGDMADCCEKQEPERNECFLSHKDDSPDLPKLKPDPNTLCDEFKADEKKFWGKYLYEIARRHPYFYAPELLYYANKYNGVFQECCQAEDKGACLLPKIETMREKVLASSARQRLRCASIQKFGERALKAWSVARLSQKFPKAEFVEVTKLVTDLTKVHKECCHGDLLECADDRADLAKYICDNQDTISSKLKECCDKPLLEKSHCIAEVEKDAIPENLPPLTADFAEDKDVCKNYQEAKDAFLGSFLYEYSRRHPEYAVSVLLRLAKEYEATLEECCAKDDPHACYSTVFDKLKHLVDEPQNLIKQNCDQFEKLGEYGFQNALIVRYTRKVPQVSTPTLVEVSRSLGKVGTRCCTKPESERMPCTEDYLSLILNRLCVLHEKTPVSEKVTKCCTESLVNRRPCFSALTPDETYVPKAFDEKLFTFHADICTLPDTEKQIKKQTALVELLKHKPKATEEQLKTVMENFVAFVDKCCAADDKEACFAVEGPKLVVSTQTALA

[2] = small-molecule microarray binders of probe aXIP, primary screen, biochemical, NeuroSMM set, 635/667 nm fluorescence (AID 1119); details: higher = more signal, called active from +8 up or from −8 down;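 note: probe is the protein aXip251-270 applied at 1 µg/mL to compound-printed slides; binding of probe to printed compounds measured as 667 nm fluorescence plus signal to noise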
[3] = small-molecule binders of probe aNOTCH3, primary screen, biochemical, small-molecule microarray, 635/667 nm fluorescence (AID 1120); details: higher = more signal;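 note: probe is a biotin-tagged antibody raised against NOTCH3 rather than NOTCH3 protein; score merges spot fluorescence near 667 nm with spot signal to noise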
[4] = small-molecule binders of probe aNOTCH2, primary screen, biochemical, small-molecule microarray, 635/667 nm fluorescence (AID 1121); details: higher = more signal;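 note: score merges feature fluorescence read at 667 nm with its signal to noise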
[5] = biological target: Carbonic anhydrase 2 (Homo sapiens) (UniProt P00918); test: CAII small-molecule binders, profiling panel, biochemical, small-molecule microarray, Alexa647-labelled CAII (AID 1122); details: CAII-A647 binding fluorescence, higher = more signal
[6] = COS7 lysate on small-molecule microarray, probe aHis, 635 nm (AID 1123); details: COS7 cell lysate, fluorescence, higher = more signal;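 note: z-score combines 667nm fluorescence intensity with signal-to-noise per printed compound spot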
[7] = compound binding in COS7 lysate, probe aLAP1, primary screen, cell lysate, small-molecule microarray (AID 1124); details: probe aLAP1, fluorescence, higher = more signal;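 note: lysate comes from COS7 cells expressing LAP1 and is applied at 0.3 µg/mL; score merges spot fluorescence near 667 nm with signal-to-noise over triplicate slides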
[8] = system: Sam68 (KHDRBS1); test: Sam68 small-molecule binders, primary screen, biochemical, small-molecule microarray, 635 nm fluorescence (AID 1125); details: small-molecule microarray binding, higher = more signal;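 note: score merges 667 nm channel intensity with signal to noise over triplicate slides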
[9] = system: Chordin-like protein 2 (CHRDL2); test: CHRDL2 small-molecule binders, primary screen, biochemical, small-molecule microarray, 635 nm fluorescence (AID 1126); details: small-molecule microarray binding, fluorescence 635 nm; higher = more signal;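 note: printed compound slides probed with Chrdl2 protein at 4 µg/mL for 1 h at 4 C; score merges 667 nm emission intensity with signal to noise over three replicate slides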
[10] = biological target: Concanavalin-A (Canavalia ensiformis) (UniProt P02866); test: ConA small-molecule binders, primary screen, artefact control for SMM control protein annotation, biochemical, small-molecule microarray, Alexa647 label, 635 nm (AID 1127); details: ConA-A647 binding fluorescence, higher = more signal;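 note: z combines 667 nm emission intensity with signal-to-noise across three replicate slides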
Sequence of Concanavalin-A (Canavalia ensiformis) (P02866 whole entry, looked up): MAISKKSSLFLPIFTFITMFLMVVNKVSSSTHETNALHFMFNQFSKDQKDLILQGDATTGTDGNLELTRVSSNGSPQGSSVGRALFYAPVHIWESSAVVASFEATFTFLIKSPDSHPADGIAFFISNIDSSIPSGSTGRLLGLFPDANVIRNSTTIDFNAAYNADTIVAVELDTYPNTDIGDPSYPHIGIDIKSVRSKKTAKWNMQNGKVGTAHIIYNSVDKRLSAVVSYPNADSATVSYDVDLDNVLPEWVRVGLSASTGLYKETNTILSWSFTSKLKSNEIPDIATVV

Row | Compound | composite z-score [1] | composite Z-score [2] | composite z-score [3] | composite z-score [4] | composite z-score [5] | composite z-score [6] | composite z-score [7] | composite z-score [8] | composite z-score [9] | composite z-score [10]
1 | CC[C@H](C)C(=O)O[C@H]1CC[C@]2(C)C3=C(CCC2C1(C)C)[C@]1(C)CC[C@H]([C@H](C)CCCC(C)C)[C@@]1(C)CC3 (stereo not given in full) | -0.0017 | -0.014 (inactive) | -0.0947 | -0.146 | -0.0247 | 0.627 | -0.329 | 0.329 | 0.367 | 0.515
2 | O=C1C2C=CC(C(O)c3cccs3)N(Nc3ccccc3)C2C(=O)N1c1ccccc1 (stereo not given) | 0.21 | 0.353 (inactive) | 0.0864 | -0.0731 | 0.787 | -0.0142 | -0.646 | -0.0232 | 0.568 | 0.0148
3 | O=C1OCCC=C[C@H]2OC34C=CCN(CCN5CCOCC5)C(=O)[C@H]3N(CCCO)C(=O)[C@@H]4C12 (stereo not given in full) | -0.444 | 1.11 (inactive) | -0.155 | -0.171 | 0.0003 | 1.2 | -0.0411 | -0.119 | -0.794 | -0.112
4 | COc1ccc([Si](C)(C)[C@H]2[C@H](CCn3cc([C@H](O)c4ccccc4)nn3)O[C@@]3(C(=O)N(c4ccccc4)c4ccccc43)[C@@H]2C)cc1 | 0.121 | -0.112 (inactive) | -0.0879 | -0.156 | -0.102 | -0.337 | -0.075 | 0.0941 | -0.201 | 0.173
5 | CC(C)[Si](C#CCCCC#N)(O[C@H](c1ccccc1)c1cn([C@H](C)c2ccccc2)nn1)C(C)C | 0.221 | -0.0102 (inactive) | 0.0357 | -0.0405 | 0.506 | 0.879 | 0.0714 | 1.24 | 0.293 | 0.444
6 | COCCOC(=O)N1C(=O)[C@@]2(c3cc(C#CCNC(N)=O)ccc31)[C@H](C(=O)NC[C@H](O)c1ccccc1)[C@H]1C(=O)O[C@H](c3ccccc3)[C@H](c3ccccc3)N1[C@@H]2c1ccc(OCCO)cc1 | 0.472 | -0.102 (inactive) | 0.0018 | -0.2 | 0.355 | 0.245 | 0.666 | 1.26 | 0.285 | 1.02
7 | Cc1c(NC(=O)/C(C#N)=C/c2ccc(Cl)cc2)c(=O)n(-c2ccccc2)n1C | 0.87 | 1.5 (inactive) | 0.029 | -0.145 | 0.229 | 1.65 | 0.761 | 0.396 | 0.122 | 0.736
8 | NC(=O)NCC#Cc1ccc2c(c1)[C@]1(C(=O)N2)[C@H](C(=O)N2CCCCCCC2)[C@H]2C(=O)O[C@H](c3ccccc3)[C@H](c3ccccc3)N2[C@@H]1c1ccc(O)cc1 | 0.408 | -0.573 (inactive) | 1.38 | 0.796 | 0.341 | 1.2 | 0.624 | 1.07 | 1.2 | 1.09
9 | C=CCC(OC(C)=O)[C@@H]1[C@@H](N(Cc2ccc(-c3ccccc3)cc2)C(=O)c2ccc(C)cc2)c2cc(OCCCO)ccc2N1C(=O)c1ccc2ccccc2c1 (stereo not given in full) | 0.608 | -0.46 (inactive) | 0.0282 | -0.127 | -0.104 | 0.756 | -0.031 | -0.15 | 0.0542 | -0.328
10 | O=c1cccc(-c2ccccc2C(F)(F)F)o1 | 0.747 | 0.3 (inactive) | 0.583 | 0.581 | 0.354 | 0.491 | -0.148 | -0.519 | -0.223 | -0.407
11 | N#Cc1ccc(C(O)C2C=CC3C(=O)N(c4ccccc4)C(=O)C3N2Nc2ccc([N+](=O)[O-])cc2)cc1 (stereo not given) | 0.895 | 0.453 (inactive) | 0.0749 | 0.0912 | 0.748 | 2.45 | 1.05 | 1.28 | -0.558 | 1.23
12 | O=C1O[C@H](c2ccccc2)[C@H](c2ccccc2)N2[C@H]1[C@@H](C(=O)NC[C@H](O)c1ccccc1)[C@]1(C(=O)Nc3ccc(C#CCCO)cc31)[C@H]2c1ccccc1OCCO | 0.695 | 1.27 (inactive) | -0.0581 | -0.0666 | 0.597 | 2.38 | 0.728 | 1.29 | -0.189 | 1.02
13 | COC(=O)[C@@]1(Cc2ccc(F)cc2)[C@H]2c3cc(C(=O)N4CCCC4)n(CCO)c3C[C@H]2CN1C(=O)c1ccccc1 | 0.503 | -0.196 (inactive) | 0.329 | 0.227 | 0.753 | 3.45 | 0.393 | -2.03 | -1.04 | -0.242
14 | CCCCC(=C=CC[C@@H](O)c1ccc(OCCO)cc1)C[C@@H](O)c1ccccn1 | 0.681 | 0.111 (inactive) | 0.0557 | -0.0785 | 0.326 | -0.0207 | 0.209 | 1.15 | 0.102 | 0.223
15 | COc1ccc([Si](C)(C)[C@H]2[C@H](CCO)O[C@@]3(C(=O)N(Cc4ccccc4)c4ccc(N(C=O)c5ccccc5)cc43)[C@@H]2C)cc1 | 0.717 | -0.328 (inactive) | 0.0576 | -0.0984 | 0.189 | 0.929 | 0.0964 | 0.936 | -0.0384 | 1.02
